Only some compounds are listed: those with a hit (about 5.7% of all), similar ones and a draw of the others.
Giardia kill: Small Molecules that selectively kill Giardia lamblia: qHTS. hit rate 0.15% among 340,000. activity change, % at 7.66 µM, hits read low. Giardia lamblia trophozoite viability; in the data active means activity change below about -80%; inconclusive means between about -30% and that limit;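 further: parasites exposed to compound for two days anaerobically before the ATP read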
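ATP-content bioluminescence gauges trophozoite survival. Cells (100/well) receive compound and incubate anaerobically for 48 hrs at 37 deg C; detection reagent follows for 15-30 min at room temperature.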
PI4K2A block: qHTS for small molecular inhibitors of PI4K2A; hit rate 0.13% among 420,000; Phosphatidylinositol 4-kinase type 2-alpha (Homo sapiens), Q9BTU6; purified PI4K2A, ADP-Glo luminescence, 1 h; hits give low values; activity change, negative = inhibition, % at 76.9 µM; in the data active means activity change below about -50%; inconclusive means mostly about -30% to -49%
Target sequence (Q9BTU6 whole entry, looked up): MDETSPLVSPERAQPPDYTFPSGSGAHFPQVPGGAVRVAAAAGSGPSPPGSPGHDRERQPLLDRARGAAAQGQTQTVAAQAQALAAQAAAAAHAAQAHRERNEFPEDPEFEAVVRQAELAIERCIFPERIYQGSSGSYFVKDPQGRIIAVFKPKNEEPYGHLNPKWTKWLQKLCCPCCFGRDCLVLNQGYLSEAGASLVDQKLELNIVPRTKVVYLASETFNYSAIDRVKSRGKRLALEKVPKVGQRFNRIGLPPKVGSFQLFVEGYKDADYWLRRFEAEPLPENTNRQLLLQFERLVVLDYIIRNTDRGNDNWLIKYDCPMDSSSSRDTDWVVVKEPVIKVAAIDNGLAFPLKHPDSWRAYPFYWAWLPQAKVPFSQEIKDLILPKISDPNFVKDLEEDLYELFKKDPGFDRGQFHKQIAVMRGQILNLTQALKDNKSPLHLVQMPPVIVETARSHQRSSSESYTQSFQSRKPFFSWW
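Compounds are screened against recombinant PI4K2A using PI as substrate and ATP, the latter dispensed at 300 microM. Reactions run one hour at ambient temperature before ADP-Glo detection; full inhibition defined by wells lacking enzyme.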
KB-3-1 tox: qHTS assay for MDR1-selective chemotherapeutics: Primary screen using the parental adenocarcinoma cell KB-3-1. KB-3-1 viability, CellTiter-Glo ATP luminescence, 72 h. Potency, µM (titrated, usually from 46.1 µM), hits mostly cytotoxic. hit rate 1.4% among 400,000. AID 1347075, 2019; further: nearly all actives have a fitted effect of over 60% in size
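Parental KB-3-1 viability, qHTS format: 72 h compound exposure, 37 °C; CellTiter-Glo; media-only wells and DMSO plates as controls; concentration-effect fits on corrected data.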
KB-V1 cytotox: qHTS assay for MDR1-selective chemotherapeutics: Primary screen using the drug-selected MDR subline cells KB-V1. KB-V1 MDR cells viability, CellTiter-Glo, 72 h. Potency, µM (top dose mostly 46.1 µM), most hits filed as cytotoxic. hit rate 3.4% among 400,000; further: nearly all actives have a fitted effect of over 60% in size
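Cytotoxicity toward P-gp-expressing KB-V1 cells was determined as loss of CellTiter-Glo luminescence after 72 h at 37 degrees C. Compounds were tested in quantitative HTS format across a concentration range, with curves fitted to normalized data.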
Nrf2 inh: Nrf2 qHTS screen for inhibitors | AID 504444, 2011 | hit rate 2.1% among 360,000 | Potency, µM (titrated, usually from 46 µM), most hits filed as inhibitors | A549 ARE-Fluc reporter, luciferase luminescence, 18-24 h; further: nearly all actives have a fitted effect of over 60% in size
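A549 ARE_Fluc cells (5000/well, 5% FBS OPTI-MEM) pre-incubated 2 h, then treated with compounds 18-24 h at 37C/5% CO2 in concentration-response. CellTiter-Fluor viability read first; BugLite luciferase luminescence after 15 min at room temperature gives Nrf2 activity.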
A549 viability: Nrf2 qHTS screen for inhibitors: counterscreen for cytotoxicity; AID 504648, 2011; hit rate 0.16% among 390,000; Potency, µM (series often up to 46 µM), usual class: inhibitors; A549 ARE-Fluc cells, CellTiter-Fluor viability, 18-24 h
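A549 ARE-Fluc cells in 5% FBS OPTI-MEM, 5000 cells/well, rested 2 h then exposed to compounds in concentration-response for 18-24 h at 37 °C. Viability by CellTiter-Fluor fluorescence (Ex 405/Em 525) after 30 min; luciferase luminescence (BugLite, 15 min, RT) read afterwards.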
A number is an active result; i = inactive; ? = inconclusive; nt = no result given; [ ] = another dose, or the depositor's remark. Unless noted, the call rests on the fitted dose curve; in most records, active means well fitted curve in the direction sought with a large enough effect; inconclusive means small, poorly fitted or top-dose-only effect, or another doubt; inactive means no such curve, though single readings can be large; an effect the other way counts as inactive or inconclusive.

SMILES	Giardia kill	PI4K2A block	KB-3-1 tox	KB-V1 cytotox	Nrf2 inh	A549 viability
O=C(Nc1ccc(N2CCCC2)c(Cl)c1)c1ccco1	?	i	i	?	?	i
Cc1cc(NC(=O)CS(=O)(=O)c2cn(Cc3ccccc3Cl)c3ccccc23)no1	i	i	i	?	26µM	i[1.84 µM]
C#CCn1c2ccccc2c2nc3ccccc3nc21	i	i	i	18.4µM	?	i
O=C(CSc1oc(-c2ccccc2)nc1S(=O)(=O)c1ccc(Cl)cc1)NC1CCCCC1	nt	i	i	i	i[9.27 µM]	i
CCOC(=O)c1c(-c2ccccc2)csc1NC(=O)CSc1nnc(C)s1	i	i	?	?	13µM	i
Cc1cc(C)cc(C(=O)OCCCN(C)C2CN(Cc3cn(Cc4ccccc4C(F)(F)F)nn3)S(=O)(=O)C2)c1 (stereo not drawn)	nt	i	nt	nt	nt	nt
C[C@@H](O[Si](c1ccccc1)(c1ccccc1)C(C)(C)C)[C@@H]1NC(=O)[C@@H]2C[C@]3(Br)c4ccccc4N(S(=O)(=O)c4ccccc4)[C@@H]3N2C1=O	nt	i	nt	nt	nt	nt
COC(=O)C[C@@H]1CC[C@@H]2[C@H](COc3ccc(NC(=O)c4ccc(F)c(F)c4)cc3C(=O)N2C)O1	nt	i	nt	nt	nt	nt
CCCCCCCCNC(=O)C1CSCCS(=O)(=O)N1Cc1ccc(OC)cc1 (stereo not drawn)	nt	i	nt	nt	nt	nt
Cc1ccc(NS(=O)(=O)c2cc(C(=O)Nc3cccc(N(C)S(C)(=O)=O)c3)ccc2C)c(C)c1	i	i	i	16µM	?	i
C=CCc1cccc(/C=N/NC(=O)CCCNc2ccc(C)cc2)c1O	i	i	?	23.1µM	i	i
COC(=O)[C@H]1[C@H]2C[C@@H]3c4[nH]c5cc(OC)ccc5c4CCN3C[C@H]2C[C@@H](OC(=O)/C=C/c2ccc(O)c(OC)c2)[C@@H]1OC	nt	i	nt	nt	nt	nt
COc1cc(CNCc2ccc(OC)c(OC)c2OC)cc(OC)c1	i	i	i	?	9.2µM	i
O=C(NCc1ccccc1)c1noc2c1CCCC2	i	i	?	?	i	i
CCOc1cc(C)nc(NCc2ccccc2)n1	i	i	i	i	i	i
CC(C)NC(=O)CSc1nnc(-c2ccc(C(C)(C)C)cc2)n1C	i	i	i	26µM	i	i
O=C(NCCCCCCNC(=O)c1ccc(Br)s1)c1ccc(Br)s1	i	i	?	3.3µM	?	?
O=C(COc1cccc(Cl)c1)NCC(c1cccs1)N1CCOCC1 (stereo not drawn)	i	i	i	i	?	i
O=[N+]([O-])c1cc2ccccc2c(O)c1O	nt	?	i	?	nt	nt
COc1ccc(-c2nn(C)c(=O)c3ccccc23)cc1NC(=O)Cn1nc(C)c2ccccc2c1=O	i	i	i	21µM	i	i
CC(=O)N/N=C(\C)c1ccc2c(c1)OCCO2	i	i	?	23µM	?	i
Cc1ccc(S(=O)(=O)Nc2nc3ccccc3nc2NCc2ccco2)cc1C	i	i	i	i	20.6µM	i
COc1ccc(NC(=O)c2ccccc2OCC(=O)Nc2ccc(Br)cc2)cc1	nt	nt	i	i	nt	nt
Cn1c(=NC(=O)c2cccc([N+](=O)[O-])c2)sc2ccccc21	i	i	i	i	?	i
COc1ccc(C2CC(c3ccccc3)=NN2C(=O)c2cccs2)cc1 (stereo not drawn)	i	i	i	i	?	?
CCN(Cc1ccccc1)c1ccc(Br)cn1	nt	nt	nt	nt	i	i
CCC1=Nc2cc(C(=O)NCCN3CCOCC3)ccc2Sc2ccc(Br)cc21	i	i	i	i	i	i
Nc1cc(=O)[nH]c(SCc2csc(-c3ccccc3)n2)n1	i	i	?	16µM	i	i
O=C(NCCC1=CCCCC1)C1CCCN(S(=O)(=O)c2ccccc2)C1 (stereo not drawn)	i	i	i	9.2µM	?	i
COc1ccc(-c2nc(-c3ccccn3)no2)cc1	-81	-74	?	i	?	i

Screening results from PubChem.
